Screening results as filed in PubChem BioAssay.
An excerpt weighted towards active compounds, which were near 1.2% of everything screened.
GSH bead fluor – compound fluoresces at 488/530 nm on GSH beads; GSH beads flow cytometry, compound fluorescence 488/530 nm; stronger effect = higher value; fluorescence (KMESF) at 10 µM; hit rate 0.25% among 190,000; AID 1776; in the data active = fluorescence above about 89;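 note: glutathione beads carrying GST-tagged Bcl family fusion proteins plus one bare bead set; values are compound well signal with DMSO vehicle wells as background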
RGS8-Gao reg – human RGS8-Galphao interaction regulation; AID 1423; hit rate 0.34% among 220,000; multiplexed bead flow cytometry, RGS8-Galphao binding; actives lie on both sides; P09471; response (percent of control binding), % at 10 µM; in the data active = response below about 60% or above about 140%; inactive = in between;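 note: Galphao activated as the GDP aluminium fluoride complex binding bead-coupled RGS8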
Target sequence (P09471 whole entry, looked up): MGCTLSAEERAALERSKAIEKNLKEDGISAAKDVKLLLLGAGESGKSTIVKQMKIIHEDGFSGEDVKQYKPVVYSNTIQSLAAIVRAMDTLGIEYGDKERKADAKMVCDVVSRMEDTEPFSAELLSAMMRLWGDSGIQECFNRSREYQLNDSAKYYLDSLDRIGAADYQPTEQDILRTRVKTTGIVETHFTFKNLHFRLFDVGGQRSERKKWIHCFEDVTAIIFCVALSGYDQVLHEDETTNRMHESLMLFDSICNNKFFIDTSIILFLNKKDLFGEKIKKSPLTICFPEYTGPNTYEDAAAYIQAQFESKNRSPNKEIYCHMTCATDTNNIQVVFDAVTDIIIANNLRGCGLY
RGS7-Gao reg – modulates binding of RGS7 to human Galphao; binding response (% of control), % at 10 µM; P09471; Multiplexed bead flow cytometry; actives lie on both sides; hit rate 0.35% among 220,000; in the data active = binding response below about 49% or above about 150%; inconclusive = no clear call, values can overlap the other calls; inactive = in between;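 note: fluorescent Galphao held in activated GDP-AlF4 state binding bead-coupled RGS7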
RGS4-Gao reg – human RGS4-Galphao interaction regulation | P09471 | Multiplexed bead flow cytometry, RGS4-Galphao binding; actives lie on both sides | binding response (% of control), % at 10 µM | hit rate 0.33% among 220,000 | AID 1415; in the data active = binding response below about 49% or above about 150%; inactive = in between;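 note: fluorescent Galphao activated with aluminum fluoride binding bead-coupled RGS4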
Avidin bead fluor – avidin bead compound fluorescence profile; fluorescence (KMESF) at 10 µM; AID 1775; hit rate 0.38% among 220,000; Avidin beads, compound fluorescence 488/530 nm, flow cytometry; stronger effect = higher value; in the data active = fluorescence above about 47
RGS16-Gao – modulates binding between human RGS16 and Galphao. O15492+P09471. bead-based flow cytometry RGS16-Galphao binding, fluorescence; actives lie on both sides. binding response (% of control), % at 10 µM. hit rate 0.38% among 220,000;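 note: Galphao activated by GDP with aluminum fluoride before binding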
Target sequence (O15492 whole entry, looked up): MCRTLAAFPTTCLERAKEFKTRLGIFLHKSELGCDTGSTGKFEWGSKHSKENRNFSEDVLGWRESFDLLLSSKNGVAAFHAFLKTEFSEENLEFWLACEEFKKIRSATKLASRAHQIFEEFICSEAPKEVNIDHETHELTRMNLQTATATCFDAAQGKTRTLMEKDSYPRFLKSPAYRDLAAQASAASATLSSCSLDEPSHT
Target sequence (P09471 whole entry, looked up): as the sequence (P09471 whole entry, looked up) above
RGS4-Gao HTS – regulators of human RGS4-Galphao interaction; shares compounds with RGS16-Gao; multiplexed bead flow cytometry, RGS–Galpha-o binding; RGS4–Galpha-o binding response, % at 10 µM; hit rate 99% among 1,600; AID 1504;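 note: fluorescently labeled Galpha-o bound to GDP with aluminium fluoride binding biotinylated RGS beads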
Biotin-avidin – biotin-avidin bead binding disruption counter-screen; shares compounds with RGS16-Gao; streptavidin beads, fluorescein-biotin binding, flow cytometry; inhibition, % at 10 µM; 1,700 tested, under 10 active;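 active = inhibition above 50%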;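 note: median green fluorescence of gated singlet beads compared with DMSO control wells; 0% = DMSO wells and 100% = complete loss of bead fluorescence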
RGS8-Gao confirm – RGS8-Galphao interaction regulation, single point confirmation. shares compounds with RGS16-Gao. bead-based flow cytometry RGS8-Galphao binding, fluorescence; actives lie on both sides. binding response (% of control), % at 10 µM. hit rate 3% among 1,700. AID 1836; in the data active = binding response below about 72% or above about 130%; inactive = in between;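 note: Galphao activated as GDP AlF4 complex before binding bead RGS8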
RGS7-Gao single – confirmation of regulators of human RGS7-Galphao interaction; shares compounds with RGS16-Gao; response (percent of control binding), % at 10 µM; AID 1837; hit rate 7.8% among 1,700; bead-based flow cytometry RGS7-Galphao binding; actives lie on both sides; in the data active = response below about 75% or above about 130%; inactive = in between;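 note: fluorescent Galphao activated with GDP and aluminum fluoride binding bead-coupled RGS7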
RGS16-Gao single – RGS16-Galphao interaction regulation, single point confirmation; shares compounds with RGS16-Gao; bead-based flow cytometry, RGS16-Galphao binding; actives lie on both sides; response (% of control binding), % at 10 µM; hit rate 4% among 1,700; AID 1838; in the data active = response below about 74% or above about 130%; inactive = in between;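 note: Galphao activated as the GDP aluminium fluoride complex binding bead-coupled RGS16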
RGS4-Gao single – RGS4-Galphao interaction regulation, single point confirmation | shares compounds with RGS16-Gao | RGS4-Galphao binding, multiplexed bead flow cytometry; actives lie on both sides | binding response (% of control), % at 10 µM | hit rate 4% among 1,700; in the data active = binding response below about 74% or above about 130%; inactive = in between
RGS19-Gao conf – RGS19-Galphao interaction regulation, single point confirmation; shares compounds with RGS16-Gao; hit rate 5% among 1,700; bead-based flow cytometry RGS19-Galphao binding; actives lie on both sides; response (percent of control binding), % at 10 µM; AID 1841; in the data active = response below about 50% or above about 160%; inactive = in between;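 note: 100% = no compound control and 0% = blank background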
* hit, by the source's call; u = inconclusive; x = no result given; + = active, no number; [ ] = dose if it differs, or a comment. Unless noted, the rule behind the calls is not given here.

SMILES | GSH bead fluor | RGS8-Gao reg | RGS7-Gao reg | RGS4-Gao reg | Avidin bead fluor | RGS16-Gao | RGS4-Gao HTS | Biotin-avidin | RGS8-Gao confirm | RGS7-Gao single | RGS16-Gao single | RGS4-Gao single | RGS19-Gao conf
CCOCC(=O)Nc1cc(C(=O)OC)cc(C(=O)OC)c1 | 6 | 128 | 104 | 110 | 2 | 203*[activator] | 110* | 0 | 107 | 102 | 111 | 102 | 108
CCCCCC(=O)NC(=S)Nc1ccc(NC(=O)c2ccco2)cc1 | 8 | 123 | 116 | 110 | 21 | 179*[activator] | 110* | -1 | 105 | 97 | 108 | 102 | 112
COc1ccc(C2CC23N=C(c2ccccc2)OC3=O)cc1 (configuration not stated) | 6 | 92 | 86 | 96 | 1 | 78 | x | x | x | x | x | x | x
COCCNC(=O)c1ccc(C(=O)NCCOC)s1 | 36 | x | x | 233*[activator] | x | x | x | 3 | 100 | 98 | 99 | 99 | 90
O=c1[nH]c(=O)n(Cc2ccccc2)c2c1C(C(F)(F)F)(C(F)(F)F)N=C(c1ccco1)N2 | 26 | 56* | 45* | 49* | 2 | 42 | x | -1 | 101 | 101 | 101 | 100 | 98
CCC(=O)Nc1cc(ON=C(C)C)cc([N+](=O)[O-])c1 | 14 | 34* | -15* | -40* | -2 | 39 | x | -2 | 99 | 99 | 101 | 98 | 102
O=C(O)CSc1c(-c2ccccc2)[nH]c2ccccc12 | 9 | 62 | 70 | 77 | 5 | -3.1* | 77* | -1 | 100 | 97 | 99 | 101 | 91
CN1CCN(C(CNS(=O)(=O)c2ccc(Cl)cc2)c2cccnc2)CC1 (configuration not stated) | 33 | 111 | 157*[activator] | 110 | 130* | 164 | 110* | -1 | 98 | 94 | 97 | 95 | 90
CCc1ccc(CN(C)C(=O)CCc2nnc(COc3ccccc3)o2)cc1 | 16 | 105 | 101 | 100 | 15 | 104 | x | x | x | x | x | x | x
CC(=O)Nc1ccc(OC(=O)c2cc3cc(Br)cc(Br)c3oc2=O)cc1 | 8 | 80 | 81 | 91 | 4 | 19* | 91* | -2 | 100 | 88 | 96 | 92 | 96
CC(OC(=O)c1cc2sccc2n1C)C(=O)NCC1CCCO1 (configuration not stated) | 13 | 101 | 101 | 97 | 12 | 102 | x | x | x | x | x | x | x
COc1ccc(C)cc1-n1nnnc1SCC1CCCO1 (configuration not stated) | 24 | 16* | 21* | 26* | 2 | 17* | x | -2 | 108 | 108 | 108 | 106 | 118
Nc1nc(-c2cccc(NS(=O)(=O)c3ccccc3)c2)cs1 | 10 | 102 | 99 | 101 | 39 | 107 | x | x | x | x | x | x | x
CCN1/C(=C/c2ccc3cccc(C)c3[n+]2CC)Sc2ccccc21 | 55 | 127 | 161*[activator] | 196*[activator] | 7 | 274 | x | 2 | 100 | 110 | 100 | 102 | 116
CC(Cc1ccccc1)NC(=S)CN1CCCC1=S (configuration not stated) | x | 98 | u | 98 | 5 | 98 | x | x | x | x | x | x | x
CCc1cccc(NC(=O)Cn2c3[n+](c4ccc(C(F)(F)F)cc42)CCCCC3)c1 | 9 | 147*[activator] | 126 | 128 | 4 | 238*[activator] | 128* | -1 | 106 | 108 | 105 | 108 | 113
N#Cc1c(Cl)cccc1Oc1ccc(S(=O)(=O)Nc2ccccc2)cc1 | x | 106 | u | 109 | 5 | 102 | x | x | x | x | x | x | x
Nc1ccccc1N1CCOCC1 | 9 | 96 | 99 | 98 | 11 | 91 | x | x | x | x | x | x | x
NC(=O)CSc1nnc(-c2ccco2)n1N | 38 | x | x | x | x | x | x | 0 | 101 | 98 | 97 | 98 | 101
c1ccc(-c2ccccc2OCCCN2CCOCC2)cc1 | 23 | 98 | 103 | 99 | 24 | 95 | x | x | x | x | x | x | x
CCN(CC)C(=O)CSc1nc(O)cc(=O)n1CC | 14 | 97 | 166*[activator] | 126 | 156* | 113 | 126* | x | x | x | x | x | x
COc1ccc(Oc2c(O)c3ccccc3n(C)c2=O)cc1 | 11 | 9.0* | 17* | 9.1* | -2 | -92 | x | -3 | 99 | 97 | 97 | 97 | 101
CCOc1ncccc1C(=O)OCc1nnc(-c2ccccc2)o1 | 40 | x | x | x | x | x | x | -1 | 100 | 100 | 100 | 99 | 118
O=C(NCc1cccnc1)C1c2ccccc2C(=O)N1C1CCCC1 (configuration not stated) | 13 | 104 | 103 | 106 | 7 | 110 | x | x | x | x | x | x | x
CCN1C(=O)C(CC(=O)Nc2ccc(OC)cc2)N(Cc2ccco2)C1=S (configuration not stated) | 22 | 143*[activator] | 105 | 116 | 11 | 308 | 116* | -1 | 99 | 90 | 96 | 96 | 77
O=C(N/N=C/c1cn(-c2ccccc2)nc1-c1cccnc1)c1cccnc1 | 11 | 103 | 174*[activator] | 112 | 62* | 104 | 112* | 1 | 100 | 105 | 103 | 101 | 107
Nc1ccc(-c2nc3c(Cl)cc(N)cc3[nH]2)cc1 | 2 | 63 | 26* | 78 | 1 | 89 | 78* | 1 | 103 | 100 | 107 | 101 | 128
Cc1ccc(C(=O)N2C(CC(=O)Nc3ccc(Cl)cc3)C(=O)NC3CCCCC32)cc1 (configuration not stated) | 23 | 100 | 94 | 99 | 9 | 101 | x | x | x | x | x | x | x
CCNC(=O)c1cc2ccccc2o1 | 25 | 16* | 15* | 10* | -1 | 11* | x | 1 | 98 | 102 | 99 | 99 | 92
CC1CCCN(CCOc2ccc3ccccc3c2Br)C1 (configuration not stated) | 23 | 99 | 93 | 98 | 5 | 100 | x | x | x | x | x | x | x
